Source: PubChem BioAssay (Tox21)
Inconclusive results are not listed. Activity calls are given as the source filed them. Unless noted, calls come from the whole dose curve; as a rule, active = well fitted curve in the direction sought with a large enough effect in the repeat runs; inconclusive = weak or mixed curves; inactive = no such curve, though single readings can be large; an effect the other way counts as inactive or inconclusive.

Experiments:
[1] = qHTS assay for small molecule agonists of the p53 signaling pathway (AID 651631; calls by dose curve; note: nearly all actives have a fitted effect of over 15% in size)
In short: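 Quantitative high-throughput format: 4,000 p53RE-bla HCT-116 cells/well, 5 h pre-incubation, 16 h compound exposure at 37 °C, 2 h room-temperature substrate step, fluorescence intensity measured.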

[2] = qHTS assay for small molecules that induce genotoxicity in human embryonic kidney cells expressing luciferase-tagged ATAD5 (AID 651632); note: nearly all actives have a fitted effect of over 15% in size
In short: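 Test compounds were delivered by pin tool onto HEK293T reporter cells (2,000/well) expressing ATAD5 fused to luciferase. After 16 hr at 37C, 5% CO2, Amplite was added for 30 min at room temperature and luminescence was measured.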

[3] = qHTS assay for small molecule agonists of the p53 signaling pathway - cell viability (AID 651633; calls by dose curve;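 note: p53RE-bla HCT reporter cells with a stable beta-lactamase p53 reporter; series mostly up to about 83 µM; nearly all actives have a fitted effect of over 30% in size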)
In short: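 Viability counter-read: CellTiter-Glo luminescence (30 min, room temperature) in the same p53RE-bla plates. These plates had been exposed to compounds for 16 h at 37 C.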

[4] = qHTS assay for small molecules that induce genotoxicity in human embryonic kidney cells expressing luciferase-tagged ATAD5 - cell viability (AID 651634; calls by dose curve; note: nearly all actives have a fitted effect of over 25% in size)
In short: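 Quantitative high-throughput format. HEK293T cells expressing ATAD5 fused to luciferase were plated at 2,000 cells/well and treated 15.5 hr with compound versus DMSO. Viability was determined by fluorescent live-cell protease substrate, 30 min at 37C.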

[5] = qHTS assay for small molecule disruptors of the mitochondrial membrane potential - cell viability (AID 720634; calls by dose curve;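 note: human HepG2 liver cancer cells; series mostly up to about 83 µM; nearly all actives have a fitted effect of over 20% in size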)
In short: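 Same-well counter-screen: following the MMP dye addition, CellTiter-Glo was added to 1 hr compound-treated HepG2 cells and luminescence read after 30 min at room temperature.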

[6] = qHTS assay for small molecule disruptors of the mitochondrial membrane potential (AID 720635)
In short: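 Mitochondrial membrane potential tracked with Mito-MPS dye, red aggregates (ex 540/em 590 nm) against green monomers (ex 490/em 535 nm). Compound treatment 1 hr at 37C, dye 30 min in HepG2.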

[7] = qHTS assay to test for compound auto fluorescence at 590 nm (red) in HepG2 cells (AID 720674)
In short: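 Red autofluorescence (Ex/Em 540/590 nm, Rose Bengal sodium equivalents) was measured in HepG2 cells, 2,000 per well in MEM plus 10% FBS, plated overnight at 37 C. Readings were taken 1 hr after adding 23 nL compound or DMSO, at 37 C and 5% CO2.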

[8] = qHTS assay to test for compound auto fluorescence at 535 nm (green) in HepG2 cells (AID 720675)
[9] = qHTS assay to test for compound auto fluorescence at 460 nm (blue) in HEK293 cells (AID 720678)
In short: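 HEK293 cells (2,000 per well, medium with 10% dialyzed FBS) attached for 4-5 hr at 37C, then received compound and stood overnight at 37C, 5% CO2. Blue fluorescence was read at Ex/Em 405/460 nm and expressed relative to triamterene.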

[10] = qHTS assay to test for compound auto fluorescence at 590 nm (red) in HEK293 cells (AID 720679)
In short: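 HEK293 cells (2,000/well, medium with 10% dialyzed FBS) attached for 4-5 hr at 37C, received 23 nL compound and were incubated overnight at 37C, 5% CO2. Red fluorescence was then read at 540/590nm Ex/Em, referenced to Rose Bengal sodium.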

[11] = qHTS assay to test for compound auto fluorescence at 535 nm (green) in HEK293 cells (AID 720680)
[12] = qHTS assay to test for compound auto fluorescence at 460 nm (blue) in HEK293 cell free culture (AID 720681)
In short: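 Blue fluorescence (Ex 405/Em 460 nm, triamterene-equivalent) was read immediately after pin transfer of compound or DMSO into medium (DMEM, 10% FBS) without cells.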

[13] = qHTS assay to test for compound auto fluorescence at 535 nm (green) in HEK293 cell free culture (AID 720682)
In short: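 Measurement is a direct plate read of green fluorescence (485 nm in, 535 nm out) after compound addition to serum-supplemented DMEM lacking cells, with fluorescein used to express intensities.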

[14] = qHTS assay to test for compound auto fluorescence at 590 nm (red) in HEK293 cell free culture (AID 720683)
In short: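 Red-channel autofluorescence of compounds in culture medium (DMEM, 10% FBS), no cells, measured at 540/590 nm. Rose Bengal sodium is the reference fluorophore for equivalence.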

[15] = qHTS assay to test for compound auto fluorescence at 460 nm (blue) in HepG2 cell free culture (AID 720685)
In short: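 Cell-free plates of MEM plus 10% FBS received 23 nL compound or DMSO vehicle; blue-channel (405/460 nm) intensity scored against triamterene as reference fluorophore.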

[16] = qHTS assay to test for compound auto fluorescence at 535 nm (green) in HepG2 cell free culture (AID 720686)
[17] = qHTS assay to test for compound auto fluorescence at 460 nm (blue) in HepG2 cells (AID 720687)
In short: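 Blue-channel autofluorescence (Ex/Em 405/460 nm, triamterene-equivalent) was measured after 1 hr compound exposure at 37 C, 5% CO2. Cells were HepG2, plated overnight at 37 C in MEM plus 10% FBS.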

[18] = qHTS assay to test for compound auto fluorescence at 590 nm (red) in HepG2 cell free culture (AID 720684)
In short: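 Cell-free; medium MEM + 10% FBS; compound or DMSO added by pintool; read Ex 540/Em 590 nm; Rose Bengal sodium as red reference fluorophore.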

[19] = biological target: Glucocorticoid receptor (Homo sapiens) (UniProt P04150); assay: qHTS assay to identify small molecule agonists of the glucocorticoid receptor (GR) signaling pathway (AID 720691; active = well fitted activation curve with a large enough effect in the signal ratio in the repeat runs, not every such curve was filed as active; the % refers to the signal ratio)
In short: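 A HeLa cervical cancer line expressing GR and a glucocorticoid response element-driven beta-lactamase gene is treated with compounds for 18 h; LiveBLAzer B/G FRET substrate is then applied and fluorescence read.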

[20] = biological target: Glucocorticoid receptor (Homo sapiens) (UniProt P04150); assay: qHTS assay to identify small molecule antagonists of the glucocorticoid receptor (GR) signaling pathway (AID 720692; active = well fitted inhibition curve with a large enough effect in the signal ratio in the repeat runs, not every such curve was filed as active; the % refers to the signal ratio)
In short: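 GRE-bla HeLa line, dex-stimulated (5 nM final). Compound exposure 18 h, 37 C. Beta-lactamase FRET read after 2 h RT substrate.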

Measured: Potency

Chain of Glucocorticoid receptor (Homo sapiens) (P04150 whole entry, looked up): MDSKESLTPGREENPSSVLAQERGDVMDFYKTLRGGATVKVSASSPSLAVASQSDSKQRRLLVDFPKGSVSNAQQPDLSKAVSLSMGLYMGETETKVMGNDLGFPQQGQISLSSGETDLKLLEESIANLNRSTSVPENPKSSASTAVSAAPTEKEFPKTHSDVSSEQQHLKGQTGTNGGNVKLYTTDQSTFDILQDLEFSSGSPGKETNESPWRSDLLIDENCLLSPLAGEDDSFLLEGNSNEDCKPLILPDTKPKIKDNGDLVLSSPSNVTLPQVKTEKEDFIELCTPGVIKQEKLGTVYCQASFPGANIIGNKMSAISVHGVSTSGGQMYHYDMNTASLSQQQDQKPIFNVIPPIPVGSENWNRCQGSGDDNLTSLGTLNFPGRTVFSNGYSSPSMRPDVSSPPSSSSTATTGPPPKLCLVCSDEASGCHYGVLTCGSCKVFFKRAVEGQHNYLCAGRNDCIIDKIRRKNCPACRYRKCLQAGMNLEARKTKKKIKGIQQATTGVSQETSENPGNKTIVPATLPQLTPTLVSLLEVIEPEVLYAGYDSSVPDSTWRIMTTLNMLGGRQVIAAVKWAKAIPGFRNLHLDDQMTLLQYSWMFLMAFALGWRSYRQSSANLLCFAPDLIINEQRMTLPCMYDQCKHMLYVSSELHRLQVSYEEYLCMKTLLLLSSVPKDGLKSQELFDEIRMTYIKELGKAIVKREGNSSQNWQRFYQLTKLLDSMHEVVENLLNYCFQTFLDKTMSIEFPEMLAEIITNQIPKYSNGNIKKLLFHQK

CCCCCCOC(=O)CCCCC(=O)OCCCCCC
not listed: [18] | [19] | [20]
inactive: all other assays above

CCCN1CCCC[C@H]1C(=O)Nc1c(C)cccc1C
not listed: [6] | [19] | [20]
inactive: all other assays above

CCCCCCCCCCCC
not listed: [18]
inactive: all other assays above

O=C1CCCC(=O)C1
not listed: [18]
inactive: all other assays above

Cc1cc2c(cc1S(N)(=O)=O)S(=O)(=O)CCC2
not listed: [6]
inactive: all other assays above

CCC(=O)OC(C)c1ccccc1 (stereo not given)
not listed: [6] | [20]
inactive: all other assays above

Cc1ccc(=O)n(-c2ccccc2)c1
not listed: [5] | [6] | [19] | [20]
inactive: all other assays above

Nc1cc(=O)[nH]c(N)n1
not listed: [5] | [19] | [20]
inactive: all other assays above

CN1CCN(c2cc3c(cc2F)c(=O)c(C(=O)O)cn3-c2ccc(F)cc2)CC1
not listed: [5] | [6] | [20]
inactive: all other assays above

CC(C[N+](C)(C)C)OC(N)=O (stereo not given)
not listed: [5] | [18]
inactive: all other assays above

CC(=O)CC(C)(C)C1CCCCC1
not listed: [6] | [18] | [19] | [20]
inactive: all other assays above

CC1(C)C(O)C(C)(C)C1O (stereo not given)
not listed: [5] | [6]
inactive: all other assays above

CC/C=C\CCOC(C)=O
not listed: [6] | [18]
inactive: all other assays above

CCCc1cc(C(N)=S)ccn1
not listed: [5] | [20]
inactive: all other assays above

COc1nc(N)nc2c1ncn2[C@@H]1O[C@H](CO)[C@@H](O)[C@@H]1O
not listed: [6] | [18]
inactive: all other assays above
